Several values for one entry are separate records, joined by “and”; a condition that tells them apart may be missing. Equal values may be shown once. Results filed as inconclusive are left out. Activity calls are given as the source filed them. Unless noted, calls come from the whole dose curve; as a rule, active = well fitted curve in the direction sought with a large enough effect; inconclusive = small, poorly fitted or top-dose-only effect, or another doubt; inactive = no such curve, though single readings can be large; an effect the other way counts as inactive or inconclusive.

This is an account of results in PubChem BioAssay (NCATS).

A short description of experiment [1]: Cell Viability - LYMP2-002 (AID 977).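 Note: plate controls were DMSO only for no effect and 92 µM tetraoctylammonium bromide for full effect.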 Summed up: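 Human lymphoblastoid cells, 2500/well, complete medium; 5 h 37 C settle; compound 24 h 37 C; CellTiter-Glo, 30 min RT; luminescence. Decrease in ATP = cytotoxicity; AC50 via Hill equation.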
The nature of experiment [2]: Cell Viability - LYMP2-006 (AID 978). Note: % is set by controls: 0 for no effect and ±100 for the full control effect; nearly all actives have a fitted effect of over 60% in size. The method, boiled down:
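Cells are seeded at 2500 per well and rested 5 hr at 37 C. Compounds are added across a concentration series for 24 hr at 37 C, after which ATP is quantified by luciferase luminescence.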

Experiment [3] can be described thus: Cell Viability - LYMP2-007 (AID 979).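 Note: cells exposed to compound for 24 h before reading; nearly all actives have a fitted effect of over 60% in size.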 Note: potency is the fitted concentration of half-maximal effect. Summed up:
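AC50 values come from Hill-equation fits of luminescent intracellular ATP (CellTiter-Glo, 30 min, room temperature) following 24 h compound exposure at 37 C. Cells: LYMP2-007 lymphoblastoid line, 2500 per well, in complete culture medium.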

A short description of experiment [4]: Cell Viability - LYMP2-008 (AID 980). Note: % is set by controls: 0 for no effect and ±100 for the full control effect; nearly all actives have a fitted effect of over 60% in size. Summed up: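 Cytotoxicity determined from ATP-dependent luciferase luminescence (CellTiter-Glo) following 24 h compound exposure of human lymphoblastoid LYMP2-008 cells at 37 C. Concentration-response data fitted to the Hill equation to give AC50.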
The nature of experiment [5]: Cell Viability - LYMP2-010 (AID 981). Note: % is set by controls: 0 for no effect and ±100 for the full control effect; nearly all actives have a fitted effect of over 55% in size. The method, boiled down: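 CellTiter-Glo ATP luminescence measured cytotoxicity after 24 h compound exposure at 37 C. LYMP2-010 cells were seeded at 2500/well, with tetraoctylammonium bromide as control; concentration-response curves gave AC50 values by the Hill equation.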
Experiment [6] in a line: Cell Viability - LYMP2-012 (AID 982).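 Note: cellular ATP by luciferase luminescence where a drop means cytotoxicity; cells exposed to compound for one day before reading; 0% = DMSO only and full loss = 92 µM tetraoctylammonium bromide; nearly all actives have a fitted effect of over 55% in size.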
A short description of experiment [7]: Cell Viability - LYMP2-014 (AID 983).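 Note: plate controls were DMSO only for no effect and 92 µM tetraoctylammonium bromide for full effect; nearly all actives have a fitted effect of over 50% in size.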 The method, boiled down: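 Intracellular ATP loss, read by luciferase luminescence, measures acute cytotoxicity after 24 h compound exposure of lymphoblastoid LYMP2-014 cells (2500/well, 37 C). Concentration-response data fitted to the Hill equation for AC50.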
A short description of experiment [8]: Cell Viability - LYMP2-016 (AID 984). Note: % is set by controls: 0 for no effect and ±100 for the full control effect; nearly all actives have a fitted effect of over 55% in size. The method, boiled down:
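Cells were seeded at 2500 per well and rested 5 hr before a 24 hr compound exposure at 37 C. Viability was then gauged as cellular ATP by luciferase luminescence, with AC50 values fitted to the Hill equation.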

The nature of experiment [9]: Cell Viability - LYMP2-018 (AID 985).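 Note: plate controls were DMSO only for no effect and tetraoctylammonium bromide at 92 µM for full effect; nearly all actives have a fitted effect of over 50% in size.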 The method, boiled down: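 Viability read as CellTiter-Glo luminescence (cellular ATP) after 24 hr compound exposure at 37 C of 2500 LYMP2-018 lymphoblastoid cells/well, pre-plated 5 hr. Hill-equation modelling gave AC50.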
Experiment [10] is described as follows: Cell Viability - LYMP2-020 (AID 986).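 Note: plate controls were DMSO only for no effect and tetraoctylammonium bromide at 92 µM for full effect; nearly all actives have a fitted effect of over 55% in size.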 Summed up:
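Cytotoxicity in qHTS format: luminescent ATP readout from CellTiter-Glo after 24 h compound exposure at 37 C in complete medium. LYMP2-020 lymphoblastoid cells were seeded at 2500/well; concentration-response data fitted to the Hill equation for AC50.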

A short description of experiment [11]: Cell Viability - LYMP2-022 (AID 987). Summed up: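 Cytotoxicity read as decreased cellular ATP (CellTiter-Glo luminescence, 30 min room temperature) after 24 hours compound exposure of 2500 lymphoblastoid LYMP2-022 cells/well at 37 C. Concentration-response data fitted with standard Hill equation for AC50.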
A short description of experiment [12]: Cell Viability - LYMP2-024 (AID 988).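 Note: plate controls were DMSO only for no effect and 92 µM tetraoctylammonium bromide for full effect; nearly all actives have a fitted effect of over 60% in size.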 Summed up:
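Cytotoxicity was taken as a decrease in ATP (CellTiter-Glo luminescence) after 24 hr compound exposure at 37 C of LYMP2-024 lymphoblastoid cells, 2500 cells/well. Concentration-response data were fitted to the Hill equation to give AC50.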

Experiment [13] in a line: Cell Viability - LYMP2-026 (AID 989). Note: % is set by controls: 0 for no effect and ±100 for the full control effect; nearly all actives have a fitted effect of over 50% in size. Summed up:
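Cytotoxicity read as ATP-dependent luminescence (CellTiter-Glo, 30 min room temperature) after 24 h compound treatment at 37 C. LYMP2-026 lymphoblastoid line seeded at 2500 cells/well; AC50 derived by standard Hill equation.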

Experiment [14] is described as follows: Cell Viability - LYMP1-002 - Assay at 24 hr (AID 993). Note: % is set by controls: 0 for no effect and ±100 for the full control effect. Summed up:
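qHTS cytotoxicity at 24 h: CellTiter-Glo ATP luminescence in lymphoblastoid line LYMP1-002 incubated with compound at 37 °C. Concentration-response modeled with the Hill equation for AC50; tetraoctylammonium bromide served as positive control.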

The nature of experiment [15]: Cell Viability - LYMP1-002 - Assay at 40 hr (AID 994). The method, boiled down:
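Cytotoxicity was read as loss of cellular ATP (CellTiter-Glo luminescence) after 40 hr compound exposure at 37 C of 2500 LYMP1-002 lymphoblastoid cells per well. Concentration-response data were fitted with the standard Hill equation to give AC50.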

Experiment [16] can be described thus: qHTS Assay for Lipid Storage Modulators (AID 1519; calls by dose curve; for activity change, negative = inhibition: % is set by controls: 0 for no effect and ±100 for the full control effect). The following applies: Drosophila S3 cells, BODIPY lipid droplet/cell ratio, laser cytometry, cells loaded with oleic acid. The method, boiled down: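 Cells seeded at 5,000 per well were treated with compounds over a concentration series and loaded with oleic acid (400 uM, as added). Lipid droplet fluorescence (488 nm excitation, 500-530 nm channel) was read by laser-scanning cytometry and normalized to 20 uM Triacsin C.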
On the technique in general: qHTS replaces the single test concentration by a dilution series.

The target of experiment [17] is DNA repair nuclease/redox regulator APEX1 (Homo sapiens) (UniProt P27695). Description: qHTS Validation Assay for Inhibitors of the Human Apurinic/apyrimidinic Endonuclease 1 (APE1) (AID 1705;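 note: TAMRA fluorescence gain over two minutes as APE1 cuts a quenched THF abasic duplex; % is set by controls: 0 for no effect and ±100 for the full control effect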). Summed up: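 qHTS, 1536-well. APE1 + cpd 15 min RT → 50 nM TAMRA/BHQ-2 THF-abasic dsDNA substrate → kinetic fluorescence, 3 reads/60 s; delta(read3−read1) = reaction progress. No-enzyme buffer = negative control.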

Experiment [18] concerns the target Alpha-galactosidase A (Homo sapiens) (UniProt P06280). Description: Counterscreen for Glucocerebrosidase Inhibitors: qHTS Assay for Human alpha-Galactosidase at pH 4.5 (AID 992). Note: 0% is about no effect. The method, boiled down: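 Each compound is preincubated briefly with 2 nM enzyme before substrate addition (80 uM); plates then sit 20 min at ambient temperature, are quenched with 1M NaOH/1M glycine, and read fluorometrically.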
For orientation: A counterscreen serves to expose hits that act by an unwanted route or on another target.

In experiment [19] the target is alpha-glucosidase (Oryza sativa, rice) (UniProt Q653V4). As to the kind of experiment: Counterscreen for Glucocerebrosidase Inhibitors: qHTS Assay for Rice alpha-Glucosidase at pH 5.0 (AID 997).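 Note: 0% = full activity with enzyme and -100% = basal without enzyme.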 Summed up: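 Endpoint fluorogenic assay at pH 5.0: compounds (0.7 nM to 77 uM) titrated against 4 nM rice enzyme and 400 uM 4-MU-alpha-glucoside for 20 min at room temperature; NaOH/glycine stop, read ex 365/em 440 nm, Hill-fitted AC50.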

Setting [20] is: measured here: cell count channel max response.
Where [21] appears, read: measured here: lipid channel max response.

DNA repair nuclease/redox regulator APEX1 (Homo sapiens), sequence (P27695 whole entry, looked up): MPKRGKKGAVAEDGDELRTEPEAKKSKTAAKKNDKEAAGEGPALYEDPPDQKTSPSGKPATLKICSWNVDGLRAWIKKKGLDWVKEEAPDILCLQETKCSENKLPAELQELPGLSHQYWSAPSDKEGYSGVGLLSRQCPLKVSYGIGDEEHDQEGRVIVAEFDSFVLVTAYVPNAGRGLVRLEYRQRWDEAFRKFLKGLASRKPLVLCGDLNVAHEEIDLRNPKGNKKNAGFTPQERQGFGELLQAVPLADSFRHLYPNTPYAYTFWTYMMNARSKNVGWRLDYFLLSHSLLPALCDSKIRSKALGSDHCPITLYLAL
Alpha-galactosidase A (Homo sapiens), sequence (P06280 whole entry, looked up): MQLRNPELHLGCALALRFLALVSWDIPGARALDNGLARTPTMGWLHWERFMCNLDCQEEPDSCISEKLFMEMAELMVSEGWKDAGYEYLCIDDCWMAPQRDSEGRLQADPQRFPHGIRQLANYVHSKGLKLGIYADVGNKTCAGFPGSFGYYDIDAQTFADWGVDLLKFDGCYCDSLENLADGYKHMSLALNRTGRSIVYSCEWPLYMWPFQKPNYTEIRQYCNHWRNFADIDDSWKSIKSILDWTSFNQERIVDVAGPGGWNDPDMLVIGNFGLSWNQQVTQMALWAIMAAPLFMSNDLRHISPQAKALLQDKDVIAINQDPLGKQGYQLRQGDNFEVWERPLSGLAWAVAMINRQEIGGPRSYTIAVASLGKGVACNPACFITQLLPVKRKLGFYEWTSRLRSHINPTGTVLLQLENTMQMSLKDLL

Turning to `CCCc1cc(=O)[nH]c(=S)[nH]1`, the Potency entry in experiment [1], in [2], in experiment [3], in experiment [4], in experiment [5] and in experiment [6] was “inactive” throughout. In addition, the Potency result in [7], in [8], in experiment [9], in [10], in experiment [11] and in experiment [12] was “inactive” throughout. Also, the Potency entry in [13], in [14] and in experiment [15] was “inactive” in each case. In addition, the activity change, negative = inhibition in [16] (at 25.7 µM (top of the series)) was 0.162% (inactive); in experiment [16] (at 57.5 µM (top of the series)) it was 8.07% (inactive). Moreover, the max response in experiment [16] (setting [20]) is 4.47% and 16.1%; in experiment [16] (setting [21]) it was 5.94% and 25.3%.
Regarding `O=C(c1ccccc1)c1ccc2n1CCC2C(=O)O` (stereo not given), the activity change, negative = inhibition in [16] (at 57.5 µM (top of the series)) is 6.17% (inactive). Besides, the max response in [16] (setting [20]) came out at 4.19%; in experiment [16] (setting [21]) it was 13.3%. In experiment [17], the Potency entry is “inactive”.
As for `Cc1cc2c(s1)Nc1ccccc1N=C2N1CCN(C)CC1`, the activity change, negative = inhibition in experiment [16] (at 57.5 µM (top of the series)) was 13.5% (inactive). Moreover, the figures for the max response in experiment [16] (setting [20]) and in [16] (setting [21]) were -2.56% and 9.09%, respectively.
For the molecule `CCc1nc(N)nc(N)c1-c1ccc(Cl)cc1`, the Potency entry in experiment [2], in experiment [7], in [8], in [9], in experiment [10] and in experiment [11] was “inactive” each time. Besides, the Potency entry in experiment [13] and in experiment [14] was “inactive” each time. The Potency in experiment [3] was 50.1 µM (active). The activity change, negative = inhibition in experiment [16] (at 25.7 µM (top of the series)) is -2.49% (inactive); in experiment [16] (at 57.5 µM (top of the series)) it was 9.2% (inactive). The max response in experiment [16] (setting [20]) is -6.7% and 7.93%; in [16] (setting [21]) it was -10.2% and 22.1%.
For the molecule `O=Nc1c(-c2c(O)[nH]c3cc(Br)ccc23)[nH]c2ccccc12`, the molecule was classed as inactive in [18] and in experiment [19]. Further, the Potency result in [17] is “inactive”.
In the case of `c1ccc2[nH]c(-c3cscn3)nc2c1`, the Potency entry in experiment [1], in [2], in experiment [3], in experiment [4], in [5] and in experiment [6] was “inactive” in each case. Moreover, the Potency entry in [7], in [8], in experiment [9], in experiment [10], in experiment [11] and in experiment [12] was “inactive” throughout. Also, the Potency entry in experiment [13], in [14] and in experiment [15] was “inactive” throughout. For the same molecule, the activity change, negative = inhibition in experiment [16] (at 25.7 µM (top of the series)) is 0.183% (inactive). Moreover, the values for the max response in experiment [16] (setting [20]) and in experiment [16] (setting [21]) were -11.6% and -10.4%, respectively.
